# The supplement of paper PMC11732987, “Enantioselective OTUD7B fragment discovery through chemoproteomics screening and high-throughput optimisation” (Communications Chemistry, 2025)
# Unmarked numbers belong to inactive results.
# Assays:
# Experiment in all cases: log2 ratio of Biotin-Ahx-Ub-VS probe labelling (fragment/DMSO); higher = less target engagement (more negative = stronger competition), active = hit call of the paper (q ≤ 0.05, log2 ratio ≤ -1)
# Settings in all cases: compound concentration: 200 uM; treatment time: 3 h
# USP42 = biological target: T1, USP42 (UniProt Q9H9J4)
# T1 sequence (whole entry): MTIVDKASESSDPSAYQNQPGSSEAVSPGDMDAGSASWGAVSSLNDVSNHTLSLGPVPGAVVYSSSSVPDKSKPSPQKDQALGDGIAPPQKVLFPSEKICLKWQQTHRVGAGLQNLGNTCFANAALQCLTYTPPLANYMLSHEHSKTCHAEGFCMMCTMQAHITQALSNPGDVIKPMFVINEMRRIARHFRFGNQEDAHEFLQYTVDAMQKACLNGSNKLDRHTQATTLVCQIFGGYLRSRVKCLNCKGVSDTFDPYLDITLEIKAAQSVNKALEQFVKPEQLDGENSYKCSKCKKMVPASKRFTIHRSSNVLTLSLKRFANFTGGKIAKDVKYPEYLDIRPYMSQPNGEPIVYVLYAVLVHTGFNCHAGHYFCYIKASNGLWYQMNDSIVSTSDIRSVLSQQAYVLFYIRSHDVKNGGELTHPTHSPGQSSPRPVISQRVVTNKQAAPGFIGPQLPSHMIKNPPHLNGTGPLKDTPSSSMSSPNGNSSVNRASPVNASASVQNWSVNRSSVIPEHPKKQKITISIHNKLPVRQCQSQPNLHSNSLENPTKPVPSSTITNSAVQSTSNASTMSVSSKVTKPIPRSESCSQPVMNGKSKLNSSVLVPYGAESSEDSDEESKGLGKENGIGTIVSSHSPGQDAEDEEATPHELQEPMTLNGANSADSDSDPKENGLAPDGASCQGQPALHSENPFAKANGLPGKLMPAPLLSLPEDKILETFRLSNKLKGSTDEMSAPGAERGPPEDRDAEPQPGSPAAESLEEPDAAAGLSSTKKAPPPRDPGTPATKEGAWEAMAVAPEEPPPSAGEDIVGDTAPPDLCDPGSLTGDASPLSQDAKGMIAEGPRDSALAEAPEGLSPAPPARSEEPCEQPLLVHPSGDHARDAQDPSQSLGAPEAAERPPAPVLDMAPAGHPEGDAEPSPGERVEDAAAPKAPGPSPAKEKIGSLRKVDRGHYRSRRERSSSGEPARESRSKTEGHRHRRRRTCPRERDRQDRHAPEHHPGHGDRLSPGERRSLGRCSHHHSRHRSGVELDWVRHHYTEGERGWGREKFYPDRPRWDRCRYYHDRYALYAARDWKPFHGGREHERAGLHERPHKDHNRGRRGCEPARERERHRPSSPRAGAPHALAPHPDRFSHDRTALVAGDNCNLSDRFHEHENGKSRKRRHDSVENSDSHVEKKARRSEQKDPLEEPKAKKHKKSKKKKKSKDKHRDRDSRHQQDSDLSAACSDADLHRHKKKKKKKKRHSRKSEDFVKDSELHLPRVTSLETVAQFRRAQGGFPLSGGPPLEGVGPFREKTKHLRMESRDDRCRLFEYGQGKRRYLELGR
# Method in brief: (§1)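 Labelling with Biotin-Ahx-Ub-VS (0.5 µM final, 1 h) followed a 3 h triplicate treatment of HEK293T lysate (495 µg per sample, Tris/CHAPS/IGEPAL buffer with protease inhibitors) with fragment at 200 µM or vehicle. Labelled DUBs were NeutrAvidin-enriched, digested with LysC and trypsin, and run by diaPASEF LC-MS/MS. The values, average log2 fragment/vehicle ratios by unpaired t-test, come from global-median-normalised Spectronaut label-free quantities. Proteins with ≥2 unique peptides were used.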
# USP46 = USP46 (UniProt P62068)
# Sequence of USP46 (P62068 whole entry): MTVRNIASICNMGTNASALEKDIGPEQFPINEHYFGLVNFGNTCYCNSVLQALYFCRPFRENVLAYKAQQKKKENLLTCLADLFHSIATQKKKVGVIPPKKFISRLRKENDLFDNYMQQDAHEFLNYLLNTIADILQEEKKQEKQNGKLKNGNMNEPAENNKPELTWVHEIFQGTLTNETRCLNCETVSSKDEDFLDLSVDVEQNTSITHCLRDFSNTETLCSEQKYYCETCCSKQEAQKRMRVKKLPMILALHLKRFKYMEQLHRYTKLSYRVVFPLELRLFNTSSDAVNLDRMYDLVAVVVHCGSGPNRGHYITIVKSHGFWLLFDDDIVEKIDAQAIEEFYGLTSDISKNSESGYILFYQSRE
# Method in brief: as §1
# USP47 = biological target: T2, USP47 (UniProt Q96K76)
# T2 sequence (whole entry): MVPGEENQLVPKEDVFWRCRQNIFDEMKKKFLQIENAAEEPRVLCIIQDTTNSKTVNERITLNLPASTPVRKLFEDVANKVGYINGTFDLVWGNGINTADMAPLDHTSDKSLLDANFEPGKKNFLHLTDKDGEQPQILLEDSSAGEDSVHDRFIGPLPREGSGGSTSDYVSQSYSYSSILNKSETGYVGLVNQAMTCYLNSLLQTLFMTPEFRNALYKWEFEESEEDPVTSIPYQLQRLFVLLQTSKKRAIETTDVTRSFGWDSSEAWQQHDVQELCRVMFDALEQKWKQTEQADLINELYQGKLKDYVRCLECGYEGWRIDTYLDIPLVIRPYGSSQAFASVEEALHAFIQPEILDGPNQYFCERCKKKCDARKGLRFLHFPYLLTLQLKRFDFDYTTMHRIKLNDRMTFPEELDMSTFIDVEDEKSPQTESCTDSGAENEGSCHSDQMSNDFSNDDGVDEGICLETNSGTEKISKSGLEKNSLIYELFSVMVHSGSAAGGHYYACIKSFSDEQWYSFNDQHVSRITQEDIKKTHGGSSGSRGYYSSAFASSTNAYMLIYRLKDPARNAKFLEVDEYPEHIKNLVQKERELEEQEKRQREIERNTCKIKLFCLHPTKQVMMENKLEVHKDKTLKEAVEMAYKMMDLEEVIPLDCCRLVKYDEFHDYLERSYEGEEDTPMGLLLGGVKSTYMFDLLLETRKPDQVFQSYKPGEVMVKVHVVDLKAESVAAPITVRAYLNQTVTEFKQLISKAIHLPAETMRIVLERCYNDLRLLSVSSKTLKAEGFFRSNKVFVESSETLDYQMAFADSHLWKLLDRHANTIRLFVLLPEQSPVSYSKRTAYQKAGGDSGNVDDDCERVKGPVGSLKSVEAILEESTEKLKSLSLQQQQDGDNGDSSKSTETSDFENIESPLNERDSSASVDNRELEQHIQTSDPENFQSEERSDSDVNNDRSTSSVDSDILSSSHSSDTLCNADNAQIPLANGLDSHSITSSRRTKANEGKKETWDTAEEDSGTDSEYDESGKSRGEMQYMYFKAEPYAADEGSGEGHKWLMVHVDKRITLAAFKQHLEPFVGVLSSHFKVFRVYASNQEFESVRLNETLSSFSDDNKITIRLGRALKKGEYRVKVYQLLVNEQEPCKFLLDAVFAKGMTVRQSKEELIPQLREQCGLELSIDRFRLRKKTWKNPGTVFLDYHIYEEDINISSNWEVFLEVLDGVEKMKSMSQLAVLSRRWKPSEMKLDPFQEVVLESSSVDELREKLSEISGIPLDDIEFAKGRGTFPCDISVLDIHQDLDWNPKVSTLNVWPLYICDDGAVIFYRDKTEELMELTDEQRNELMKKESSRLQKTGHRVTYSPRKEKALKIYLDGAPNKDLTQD
# Method in brief: as §1
# USP48 = biological target: T3, USP48 (UniProt Q86UV5)
# T3 sequence (whole entry): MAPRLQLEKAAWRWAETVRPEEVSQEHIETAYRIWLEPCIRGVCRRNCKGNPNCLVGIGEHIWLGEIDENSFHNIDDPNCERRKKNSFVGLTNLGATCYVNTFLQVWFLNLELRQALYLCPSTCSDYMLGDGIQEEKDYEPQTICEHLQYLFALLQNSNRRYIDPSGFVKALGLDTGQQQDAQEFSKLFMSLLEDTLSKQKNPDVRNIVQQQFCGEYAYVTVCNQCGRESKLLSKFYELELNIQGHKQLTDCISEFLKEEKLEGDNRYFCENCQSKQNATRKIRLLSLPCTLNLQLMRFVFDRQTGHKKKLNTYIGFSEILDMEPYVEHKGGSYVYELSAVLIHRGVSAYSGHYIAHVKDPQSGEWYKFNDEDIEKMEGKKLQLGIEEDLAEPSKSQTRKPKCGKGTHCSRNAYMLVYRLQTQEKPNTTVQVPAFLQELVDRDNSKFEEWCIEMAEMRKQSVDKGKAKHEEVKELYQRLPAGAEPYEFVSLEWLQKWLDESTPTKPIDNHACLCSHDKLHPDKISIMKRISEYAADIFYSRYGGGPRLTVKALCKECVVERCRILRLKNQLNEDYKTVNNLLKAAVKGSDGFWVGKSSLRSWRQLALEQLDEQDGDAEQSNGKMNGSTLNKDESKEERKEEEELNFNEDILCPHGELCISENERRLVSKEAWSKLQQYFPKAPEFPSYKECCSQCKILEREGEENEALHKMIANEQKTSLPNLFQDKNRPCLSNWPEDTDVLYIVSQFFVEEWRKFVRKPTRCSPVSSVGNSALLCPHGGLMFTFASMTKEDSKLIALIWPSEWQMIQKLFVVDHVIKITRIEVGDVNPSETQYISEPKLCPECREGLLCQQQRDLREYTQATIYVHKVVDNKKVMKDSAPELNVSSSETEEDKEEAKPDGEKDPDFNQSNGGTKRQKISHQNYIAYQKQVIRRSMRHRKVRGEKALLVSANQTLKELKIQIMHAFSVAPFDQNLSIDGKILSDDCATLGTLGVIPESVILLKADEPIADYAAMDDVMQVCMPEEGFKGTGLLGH
# Method in brief: as §1
# USP5 = biological target: T4, USP5 (UniProt P45974)
# T4 sequence (whole entry): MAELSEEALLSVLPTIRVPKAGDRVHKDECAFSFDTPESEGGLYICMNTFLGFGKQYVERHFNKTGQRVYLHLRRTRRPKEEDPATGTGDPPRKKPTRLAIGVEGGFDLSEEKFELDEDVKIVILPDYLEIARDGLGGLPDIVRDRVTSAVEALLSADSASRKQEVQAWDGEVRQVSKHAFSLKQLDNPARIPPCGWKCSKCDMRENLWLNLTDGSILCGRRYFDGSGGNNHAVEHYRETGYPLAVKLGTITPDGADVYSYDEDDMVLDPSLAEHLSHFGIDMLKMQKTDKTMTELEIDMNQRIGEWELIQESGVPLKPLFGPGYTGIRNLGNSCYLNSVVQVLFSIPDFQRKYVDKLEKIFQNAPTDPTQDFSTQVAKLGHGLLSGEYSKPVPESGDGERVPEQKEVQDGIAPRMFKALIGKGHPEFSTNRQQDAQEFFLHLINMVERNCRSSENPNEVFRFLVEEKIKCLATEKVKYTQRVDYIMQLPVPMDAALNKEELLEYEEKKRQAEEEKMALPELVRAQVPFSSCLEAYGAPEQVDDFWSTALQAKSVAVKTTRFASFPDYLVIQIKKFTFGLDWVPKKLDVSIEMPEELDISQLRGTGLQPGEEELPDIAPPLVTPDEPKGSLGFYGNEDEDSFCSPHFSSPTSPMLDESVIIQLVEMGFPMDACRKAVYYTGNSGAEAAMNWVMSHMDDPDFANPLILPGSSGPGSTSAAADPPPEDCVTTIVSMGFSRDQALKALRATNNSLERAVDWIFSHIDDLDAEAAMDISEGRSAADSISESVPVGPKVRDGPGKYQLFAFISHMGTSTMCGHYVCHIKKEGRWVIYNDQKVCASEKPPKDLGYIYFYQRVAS
# Method in brief: as §1
# USP54 = USP54 (UniProt Q70EL1)
# Sequence of USP54 (Q70EL1 whole entry): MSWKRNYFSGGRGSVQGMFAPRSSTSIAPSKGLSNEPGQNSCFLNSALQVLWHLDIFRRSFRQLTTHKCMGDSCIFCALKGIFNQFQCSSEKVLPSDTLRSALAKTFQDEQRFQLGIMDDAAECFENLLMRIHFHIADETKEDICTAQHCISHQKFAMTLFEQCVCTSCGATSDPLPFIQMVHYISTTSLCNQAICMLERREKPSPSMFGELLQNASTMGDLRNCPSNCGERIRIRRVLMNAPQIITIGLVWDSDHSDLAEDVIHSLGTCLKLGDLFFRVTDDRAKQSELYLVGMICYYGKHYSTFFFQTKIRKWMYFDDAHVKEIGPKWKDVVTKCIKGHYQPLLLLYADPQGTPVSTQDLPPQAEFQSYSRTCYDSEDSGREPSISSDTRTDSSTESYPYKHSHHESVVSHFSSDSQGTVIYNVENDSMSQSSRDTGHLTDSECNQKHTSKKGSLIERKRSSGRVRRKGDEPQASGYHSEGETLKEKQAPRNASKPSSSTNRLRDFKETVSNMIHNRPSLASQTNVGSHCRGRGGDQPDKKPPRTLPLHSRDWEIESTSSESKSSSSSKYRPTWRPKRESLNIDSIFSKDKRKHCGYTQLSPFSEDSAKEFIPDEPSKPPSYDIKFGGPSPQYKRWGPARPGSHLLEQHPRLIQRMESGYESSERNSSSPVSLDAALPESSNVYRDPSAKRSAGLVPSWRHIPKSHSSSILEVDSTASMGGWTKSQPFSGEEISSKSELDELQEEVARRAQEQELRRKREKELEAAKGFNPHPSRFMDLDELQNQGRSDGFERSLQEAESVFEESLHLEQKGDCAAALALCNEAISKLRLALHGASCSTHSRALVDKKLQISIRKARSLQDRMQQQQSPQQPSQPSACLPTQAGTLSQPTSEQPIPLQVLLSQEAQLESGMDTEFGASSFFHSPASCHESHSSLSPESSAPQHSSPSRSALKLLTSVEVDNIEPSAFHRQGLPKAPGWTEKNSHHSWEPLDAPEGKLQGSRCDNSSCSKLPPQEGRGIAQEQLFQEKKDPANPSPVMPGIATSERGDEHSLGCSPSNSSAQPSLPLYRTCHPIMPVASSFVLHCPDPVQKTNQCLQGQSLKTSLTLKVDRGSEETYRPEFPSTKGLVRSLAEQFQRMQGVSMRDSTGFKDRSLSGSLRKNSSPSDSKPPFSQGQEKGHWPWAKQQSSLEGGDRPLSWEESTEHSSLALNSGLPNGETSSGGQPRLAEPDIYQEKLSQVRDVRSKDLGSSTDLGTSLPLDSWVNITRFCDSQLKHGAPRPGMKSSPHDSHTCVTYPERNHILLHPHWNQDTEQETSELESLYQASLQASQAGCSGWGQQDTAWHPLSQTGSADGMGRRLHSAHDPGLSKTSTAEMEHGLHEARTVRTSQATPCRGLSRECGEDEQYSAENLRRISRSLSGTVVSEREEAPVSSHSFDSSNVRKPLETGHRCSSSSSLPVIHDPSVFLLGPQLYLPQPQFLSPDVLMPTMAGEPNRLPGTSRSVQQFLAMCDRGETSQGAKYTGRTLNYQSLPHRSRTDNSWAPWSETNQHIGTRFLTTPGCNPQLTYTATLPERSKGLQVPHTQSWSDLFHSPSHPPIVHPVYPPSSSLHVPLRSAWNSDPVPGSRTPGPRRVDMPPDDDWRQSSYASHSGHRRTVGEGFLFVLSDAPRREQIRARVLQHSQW
# Method in brief: as §1
# USP7 = USP7 (UniProt Q93009)
# Sequence of USP7 (Q93009 whole entry, looked up): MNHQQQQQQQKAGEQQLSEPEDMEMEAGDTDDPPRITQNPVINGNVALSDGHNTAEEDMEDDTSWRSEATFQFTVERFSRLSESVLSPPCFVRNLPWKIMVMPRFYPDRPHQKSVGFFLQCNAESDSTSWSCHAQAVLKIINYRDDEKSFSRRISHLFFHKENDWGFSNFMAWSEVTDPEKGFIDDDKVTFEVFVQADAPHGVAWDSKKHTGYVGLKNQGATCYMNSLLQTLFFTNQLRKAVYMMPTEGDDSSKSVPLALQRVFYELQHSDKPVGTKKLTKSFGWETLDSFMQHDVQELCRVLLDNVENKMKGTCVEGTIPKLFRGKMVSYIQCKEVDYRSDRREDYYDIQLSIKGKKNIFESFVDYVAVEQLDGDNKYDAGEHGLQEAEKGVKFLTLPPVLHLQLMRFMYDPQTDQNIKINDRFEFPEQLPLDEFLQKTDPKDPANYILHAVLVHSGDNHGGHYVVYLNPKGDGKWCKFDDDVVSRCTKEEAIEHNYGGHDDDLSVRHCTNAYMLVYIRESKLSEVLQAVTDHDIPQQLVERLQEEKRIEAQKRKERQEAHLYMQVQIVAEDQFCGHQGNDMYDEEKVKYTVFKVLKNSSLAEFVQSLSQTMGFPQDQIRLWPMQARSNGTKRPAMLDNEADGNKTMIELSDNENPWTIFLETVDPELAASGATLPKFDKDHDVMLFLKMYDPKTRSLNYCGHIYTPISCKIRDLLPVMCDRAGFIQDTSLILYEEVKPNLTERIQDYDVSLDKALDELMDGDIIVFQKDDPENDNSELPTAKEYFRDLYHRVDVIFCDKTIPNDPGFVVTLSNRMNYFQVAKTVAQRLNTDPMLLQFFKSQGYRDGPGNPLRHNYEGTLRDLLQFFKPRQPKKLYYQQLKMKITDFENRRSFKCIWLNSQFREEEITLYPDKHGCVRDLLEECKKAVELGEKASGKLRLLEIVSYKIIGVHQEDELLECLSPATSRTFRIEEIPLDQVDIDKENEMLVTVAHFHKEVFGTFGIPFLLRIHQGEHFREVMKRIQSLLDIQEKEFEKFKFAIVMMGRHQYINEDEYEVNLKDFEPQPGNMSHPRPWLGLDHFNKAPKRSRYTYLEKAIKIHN
# Method in brief: as §1
# USP8 = biological target: T5, USP8 (UniProt P40818)
# T5 sequence (whole entry): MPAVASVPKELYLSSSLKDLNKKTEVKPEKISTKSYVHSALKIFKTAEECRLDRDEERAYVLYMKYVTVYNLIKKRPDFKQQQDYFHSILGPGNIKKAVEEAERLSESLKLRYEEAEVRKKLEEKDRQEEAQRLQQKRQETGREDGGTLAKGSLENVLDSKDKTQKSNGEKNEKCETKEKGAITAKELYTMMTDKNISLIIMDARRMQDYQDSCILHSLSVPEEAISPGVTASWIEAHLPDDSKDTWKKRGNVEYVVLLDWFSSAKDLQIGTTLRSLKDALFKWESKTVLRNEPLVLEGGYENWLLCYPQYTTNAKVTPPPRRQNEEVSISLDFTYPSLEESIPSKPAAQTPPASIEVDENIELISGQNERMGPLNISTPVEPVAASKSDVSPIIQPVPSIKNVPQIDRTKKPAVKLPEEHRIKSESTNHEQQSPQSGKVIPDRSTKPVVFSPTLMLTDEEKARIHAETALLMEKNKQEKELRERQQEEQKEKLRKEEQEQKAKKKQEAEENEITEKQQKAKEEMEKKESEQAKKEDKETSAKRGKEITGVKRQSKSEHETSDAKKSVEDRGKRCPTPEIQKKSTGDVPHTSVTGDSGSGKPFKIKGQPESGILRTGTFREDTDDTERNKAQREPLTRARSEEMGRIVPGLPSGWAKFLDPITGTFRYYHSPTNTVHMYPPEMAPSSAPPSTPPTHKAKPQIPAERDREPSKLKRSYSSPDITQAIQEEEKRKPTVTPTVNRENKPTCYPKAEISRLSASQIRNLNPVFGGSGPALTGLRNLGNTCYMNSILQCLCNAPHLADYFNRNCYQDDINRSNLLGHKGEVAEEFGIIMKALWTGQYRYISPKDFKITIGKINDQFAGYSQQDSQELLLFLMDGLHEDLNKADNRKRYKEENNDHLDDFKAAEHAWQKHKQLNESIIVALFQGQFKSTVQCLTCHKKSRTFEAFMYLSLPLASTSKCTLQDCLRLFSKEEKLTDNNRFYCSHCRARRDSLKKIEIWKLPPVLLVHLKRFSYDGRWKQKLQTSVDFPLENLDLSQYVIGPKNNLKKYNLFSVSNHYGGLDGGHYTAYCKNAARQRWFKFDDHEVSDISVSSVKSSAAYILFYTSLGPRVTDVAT
# Method in brief: as §1
# USP9X = USP9X (UniProt Q93008)
# Method in brief: as §1
# UniProt O00487 = biological target: UniProt O00487
# Sequence of UniProt O00487 (O00487 whole entry): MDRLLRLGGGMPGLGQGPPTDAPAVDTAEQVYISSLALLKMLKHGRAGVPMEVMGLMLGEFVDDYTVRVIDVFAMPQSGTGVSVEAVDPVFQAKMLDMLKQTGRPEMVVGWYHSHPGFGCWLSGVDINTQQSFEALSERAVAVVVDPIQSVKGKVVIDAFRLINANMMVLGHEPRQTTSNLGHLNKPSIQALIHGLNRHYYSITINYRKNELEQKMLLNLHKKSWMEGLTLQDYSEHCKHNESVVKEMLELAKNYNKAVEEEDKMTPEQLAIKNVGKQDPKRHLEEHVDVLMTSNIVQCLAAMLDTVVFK
# Method in brief: as §1
structure (smiles),measurement,setting,value
O=C(CCl)N1CCc2sccc2C1,log2 ratio of Biotin-Ahx-Ub-VS probe labelling,USP42,0.32
same,log2 ratio of Biotin-Ahx-Ub-VS probe labelling,USP46,-0.578
same,log2 ratio of Biotin-Ahx-Ub-VS probe labelling,USP47,-0.774
same,log2 ratio of Biotin-Ahx-Ub-VS probe labelling,USP48,-0.677
same,log2 ratio of Biotin-Ahx-Ub-VS probe labelling,USP5,-0.108
same,log2 ratio of Biotin-Ahx-Ub-VS probe labelling,USP54,-0.356
same,log2 ratio of Biotin-Ahx-Ub-VS probe labelling,USP7,-1.34 (active)
same,log2 ratio of Biotin-Ahx-Ub-VS probe labelling,USP8,0.015
same,log2 ratio of Biotin-Ahx-Ub-VS probe labelling,USP9X,-0.286
same,log2 ratio of Biotin-Ahx-Ub-VS probe labelling,UniProt O00487,0.0182
